# PubChem BioAssay
# The source made the active and inactive calls. Unless noted, how the calls were made is not given here.
# Columns and labels:
# [1] = test system: Wnt5a (protein binding on small-molecule microarray); assay: small molecules binding Wnt5a protein – biophysical, small-molecule microarray, 635/667 nm fluorescence, primary screen (AID 1142); conditions: 635 nm fluorescence, higher = more signal;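 further: fluorescence read at 667 nm with signal to noise per printed feature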
# [2] = ATP-based viability of Huh7 replicon cells – cell-based, CellTiter-Glo luminescence, basal, 48 h, cytotoxicity control for HCV replication inhibitor project, primary screen (AID 1143); conditions: higher = more signal, called active from +8 up or from −8 down;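 further: Huh7 hepatoma cells carrying a hepatitis C replication reporter with no stimulus; test concentration not given here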
# [3] = Pseudomonas biofilm growth suppression – PAO1 strain, BacTiter-Glo luminescence, LB-PBS, primary screen (AID 1144); conditions: P. aeruginosa PAO1 biofilm, 12 h, higher = more signal
# [4] = basal CRE-LacZ reporter activity in PC12 – cell-based, unstimulated, primary screen (AID 1145); conditions: no forskolin, luminescence, 4.5 h, higher = more signal, called active from +8 up or from −8 down
# [5] = forskolin-driven CRE-LacZ activity in PC12 – cell-based, CRE-LacZ reporter, forskolin-stimulated, primary screen (AID 1146); conditions: luminescence, 4.5 h, higher = more signal, called active from +8 up or from −8 down;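 further: PC12 cells with 6xCRE LacZ reporter stimulated by forskolin 10 µM; beta-galactosidase reporter signal reflecting CREB driven transcription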
# [6] = target: Streptavidin (Streptomyces avidinii) (UniProt P22629); assay: compounds binding control protein streptavidin – biophysical, small-molecule microarray, 635/667 nm fluorescence, artefact control for SMM compound annotation, primary screen (AID 1147); conditions: higher = more signal;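 further: signal reflects streptavidin binding to arrayed compounds as a control protein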
# [7] = probe aInhba binding on compound microarray – biochemical, small-molecule microarray, 635/667 nm fluorescence, primary screen (AID 1148); conditions: higher = more signal;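 further: score merges 667nm spot fluorescence with signal-to-noise for antibody binding to printed compounds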
# Torsin-1A (Homo sapiens) [8] = target: Torsin-1A (Homo sapiens) (UniProt O14656); assay: TOR1A wild-type binding on microarray – cell lysate, small-molecule microarray, lysate, 635/667 nm, primary screen (AID 1149); conditions: COS7 hTOR1A-WT lysate, 635 nm fluorescence, higher = more signal
# Torsin-1A (Homo sapiens) [9] = target: Torsin-1A (Homo sapiens) (UniProt O14656); assay: torsin A mutant lysate binding on microarrays – cell lysate, small-molecule microarray, COS7 lysate, 635/667 nm fluorescence, primary screen (AID 1150); conditions: COS7 hTOR1A mutant lysate, 635 nm fluorescence, higher = more signal;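 further: score pools 667 nm emission and signal to noise measuring lysate protein binding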
# [10] = test system: Sonic hedgehog protein (Shh); assay: Sonic hedgehog microarray binding compounds – biochemical, small-molecule microarray, 635/667 nm fluorescence, primary screen (AID 1151); conditions: 635 nm fluorescence, higher = more signal;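 further: Shh protein binding to compounds spotted on small-molecule microarray slides; score combines spot fluorescence intensity with signal-to-noise across triplicate slides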
# [11] = optical density shifts of acrAB sulA E. coli – strain DRC41, OD650, 48 h, E. coli filamentation inducer project, primary screen (AID 1152); conditions: higher = more signal, called active from +8 up or from −8 down;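 further: E. coli MC1000 strain DRC41 lacking acrAB efflux pump and sulA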
# [12] = probe aLefty1 binding on compound microarray – biochemical, small-molecule microarray, 635/667 nm fluorescence, primary screen (AID 1153); conditions: higher = more signal;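 further: score merges spot fluorescence with signal-to-noise ratio from the scanned slide images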
# [13] = plasmodial surface anion channel blockers, osmotic lysis – cell-based, P. falciparum Indochina, OD700, 1 h, primary screen (AID 1154); conditions: P. falciparum Indochina infected RBC osmotic lysis, higher = more signal, called active from +8 up or from −8 down
# [14] = plasmodial surface anion channel blockers, osmotic lysis – cell-based, P. falciparum Indochina, OD700, 2 h, primary screen (AID 1155);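 further: lysis reports solute entry through the parasite surface anion channel PSAC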; conditions: P. falciparum Indochina infected erythrocytes, higher = more signal, called active from +8 up or from −8 down
# [15] = changes in parasitized red cell lysis, either direction – P. falciparum Indochina, OD700, 3 h, PSAC antagonist project, primary screen (AID 1156); conditions: P. falciparum-infected erythrocytes, osmotic lysis, higher = more signal, called active from +8 up or from −8 down
# [16] = plasmodial surface anion channel blockers, osmotic lysis – cell-based, P. falciparum Indochina, OD700, 18 h, primary screen (AID 1157); conditions: P. falciparum Indochina infected erythrocytes, osmotic lysis OD700, 18 h; higher = more signal, called active from +8 up or from −8 down
# [17] = S6 kinase pathway phospho-S6 level changes – cell-based, A549, cytoblot, luminescence, serum-stimulated, primary screen (AID 1158); conditions: 5 h, higher = more signal;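 further: serum-stimulated A549 lung adenocarcinoma cells; signal is phosphorylated S6 detected by cytoblot immunostaining with HRP secondary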
# [18] = target: NADPH oxidase 2 (Homo sapiens) (UniProt P04839); assay: compounds shifting NOX2 Amplex Red fluorescence – cell-based, HEK293-NOX2, PMA-stimulated, NOX inhibitor project, primary screen (AID 1159); conditions: 45 min, higher = more signal, called active from +8 up or from −8 down; further: test concentration not given here
# [19] = target: NADPH oxidase 4 (Homo sapiens) (UniProt Q9NPH5); assay: compounds shifting NOX4 Amplex Red fluorescence – cell-based, HEK293-NOX4, tetracycline-induced, NOX inhibitor project, primary screen (AID 1160); conditions: HEK293-NOX4, Amplex Red H2O2 fluorescence, 45 min; higher = more signal, called active from +8 up or from −8 down
# [20] = target: NADPH oxidase 5 (Homo sapiens) (UniProt Q96PH1); assay: compounds shifting NOX5 Amplex Red fluorescence – cell-based, HEK293-NOX5, NOX inhibitor project, primary screen (AID 1161); conditions: HEK293-NOX5, ionomycin, 45 min, higher = more signal
# Sequence of NADPH oxidase 5 (Homo sapiens) (Q96PH1 whole entry, looked up): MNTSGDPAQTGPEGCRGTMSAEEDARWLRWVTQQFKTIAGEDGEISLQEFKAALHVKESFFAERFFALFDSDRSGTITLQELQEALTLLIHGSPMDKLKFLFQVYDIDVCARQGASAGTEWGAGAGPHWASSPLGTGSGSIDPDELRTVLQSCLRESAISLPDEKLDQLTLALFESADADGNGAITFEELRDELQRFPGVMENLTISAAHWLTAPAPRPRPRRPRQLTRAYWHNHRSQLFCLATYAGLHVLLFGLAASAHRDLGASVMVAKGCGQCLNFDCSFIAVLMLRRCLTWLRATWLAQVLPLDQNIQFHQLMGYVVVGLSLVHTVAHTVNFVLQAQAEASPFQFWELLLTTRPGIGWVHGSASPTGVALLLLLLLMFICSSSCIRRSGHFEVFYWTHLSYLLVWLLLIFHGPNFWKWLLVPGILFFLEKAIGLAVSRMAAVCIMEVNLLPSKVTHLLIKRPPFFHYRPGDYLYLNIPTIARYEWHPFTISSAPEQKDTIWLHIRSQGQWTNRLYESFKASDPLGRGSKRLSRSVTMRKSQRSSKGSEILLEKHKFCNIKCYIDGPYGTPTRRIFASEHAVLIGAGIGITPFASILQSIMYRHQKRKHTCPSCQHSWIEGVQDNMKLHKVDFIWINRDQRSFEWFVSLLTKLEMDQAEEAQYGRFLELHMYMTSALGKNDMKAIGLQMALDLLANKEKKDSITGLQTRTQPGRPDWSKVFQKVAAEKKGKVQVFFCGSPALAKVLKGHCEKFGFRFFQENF
# Sequence of NADPH oxidase 4 (Homo sapiens) (Q9NPH5 whole entry, looked up): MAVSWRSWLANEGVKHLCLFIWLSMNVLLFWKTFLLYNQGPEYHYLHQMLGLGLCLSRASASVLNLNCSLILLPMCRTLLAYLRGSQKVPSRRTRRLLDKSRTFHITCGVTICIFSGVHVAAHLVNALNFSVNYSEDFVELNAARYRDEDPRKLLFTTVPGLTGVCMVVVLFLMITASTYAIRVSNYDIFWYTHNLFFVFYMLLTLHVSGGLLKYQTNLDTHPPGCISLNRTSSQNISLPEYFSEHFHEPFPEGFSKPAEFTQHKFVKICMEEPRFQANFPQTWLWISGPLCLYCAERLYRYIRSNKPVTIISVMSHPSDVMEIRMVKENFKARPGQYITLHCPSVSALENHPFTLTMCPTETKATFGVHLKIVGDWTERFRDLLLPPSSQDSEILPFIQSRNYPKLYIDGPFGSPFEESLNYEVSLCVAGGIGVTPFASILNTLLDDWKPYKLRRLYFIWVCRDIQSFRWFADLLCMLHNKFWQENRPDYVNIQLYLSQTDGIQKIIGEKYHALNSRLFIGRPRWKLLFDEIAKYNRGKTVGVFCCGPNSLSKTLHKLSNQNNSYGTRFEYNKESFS
# Sequence of Torsin-1A (Homo sapiens) (O14656 whole entry, looked up): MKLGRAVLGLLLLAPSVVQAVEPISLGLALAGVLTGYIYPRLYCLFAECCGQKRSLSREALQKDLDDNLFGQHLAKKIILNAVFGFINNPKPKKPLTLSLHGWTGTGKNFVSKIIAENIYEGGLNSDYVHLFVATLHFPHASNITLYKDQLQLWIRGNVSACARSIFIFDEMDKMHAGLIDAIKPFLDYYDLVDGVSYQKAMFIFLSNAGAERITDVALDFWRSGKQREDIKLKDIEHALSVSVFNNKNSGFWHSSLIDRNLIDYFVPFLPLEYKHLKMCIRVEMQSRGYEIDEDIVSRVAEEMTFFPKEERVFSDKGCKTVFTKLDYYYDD
# Sequence of Streptavidin (Streptomyces avidinii) (P22629 whole entry, looked up): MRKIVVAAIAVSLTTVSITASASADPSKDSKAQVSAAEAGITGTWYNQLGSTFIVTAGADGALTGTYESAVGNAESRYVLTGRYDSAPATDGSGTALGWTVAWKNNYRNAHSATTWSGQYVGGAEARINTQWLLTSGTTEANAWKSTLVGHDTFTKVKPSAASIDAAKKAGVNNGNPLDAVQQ
# Sequence of NADPH oxidase 2 (Homo sapiens) (P04839 whole entry, looked up): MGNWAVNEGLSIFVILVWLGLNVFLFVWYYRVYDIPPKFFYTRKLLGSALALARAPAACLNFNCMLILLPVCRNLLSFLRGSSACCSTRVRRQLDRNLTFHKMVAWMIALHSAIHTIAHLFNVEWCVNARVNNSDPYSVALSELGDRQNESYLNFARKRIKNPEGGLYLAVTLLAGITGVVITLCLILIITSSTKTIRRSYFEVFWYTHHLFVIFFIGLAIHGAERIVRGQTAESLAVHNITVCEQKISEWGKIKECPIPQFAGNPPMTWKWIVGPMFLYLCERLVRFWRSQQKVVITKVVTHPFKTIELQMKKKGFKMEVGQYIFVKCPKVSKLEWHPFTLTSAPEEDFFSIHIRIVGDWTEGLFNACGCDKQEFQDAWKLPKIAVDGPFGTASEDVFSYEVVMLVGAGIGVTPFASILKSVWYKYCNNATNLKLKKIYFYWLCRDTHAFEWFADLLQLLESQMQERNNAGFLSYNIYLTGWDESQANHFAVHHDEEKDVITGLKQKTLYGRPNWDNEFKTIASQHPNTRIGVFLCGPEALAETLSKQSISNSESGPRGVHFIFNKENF
Structure (SMILES),composite z-score [1],z-score [2],z-score [3],z-score [4],z-score [5],composite z-score [6],composite z-score [7],composite z-score (Torsin-1A (Homo sapiens) [8]),composite z-score (Torsin-1A (Homo sapiens) [9]),composite z-score [10],z-score [11],composite z-score [12],z-score [13],z-score [14],z-score [15],z-score [16],z-score [17],z-score [18],z-score [19],z-score [20]
CC(CCN1CCCc2nc(C)c(C)cc21)=NO[C@@H](C)c1cn([C@H](CO)Cc2ccccc2)nn1,0.0241,-0.0864 (inactive),0.0842 (inactive),-1.21 (inactive),-0.82 (inactive),0.525,0.153,0.639,0.686,0.71,1.15 (inactive),-0.193,0.202 (inactive),0.0178 (inactive),0.0882 (inactive),0.392 (inactive),0.137,-0.588 (inactive),0.313 (inactive),0.351
COc1ccc(COC(=O)NN=C2C[C@@H](O)[C@@H](O)[C@@H]3[C@@H]4C(=O)N([C@@H](C)c5ccccc5)C(=O)[C@@H]4CC[C@H]23)cc1,0.366,-1.71 (inactive),-0.183 (inactive),1.79 (inactive),-0.183 (inactive),1.02,0.0667,-0.982,0.106,-0.983,0.486 (inactive),0.751,7.67 (inactive),0.805 (inactive),-0.0805 (inactive),0.501 (inactive),-0.34,0.947 (inactive),0.672 (inactive),-0.419
C[C@@H]1CC[C@H]2C(=O)OC(Cc3ccccc3)CN2[C@H]1c1ccc(Br)cc1 (stereo not given in full),-0.0444,-0.395 (inactive),0.7 (inactive),1.2 (inactive),-0.517 (inactive),0.221,-0.0963,0.172,-0.0439,0.513,0.283 (inactive),-0.0111,1.96 (inactive),0.728 (inactive),-0.23 (inactive),0.54 (inactive),-0.0843,0.379 (inactive),0.268 (inactive),0.151
CCc1cc2c(nc1CC)CCN(CCC(C)=NOC(C)CN1CCCCc3nc(C)c(C)cc31)C2 (stereo not given),0.393,-3.02 (inactive),0.227 (inactive),2.08 (inactive),0.633 (inactive),0.88,0.0713,2.23,1.08,1.58,-1.74 (inactive),0.131,5.84 (inactive),0.499 (inactive),1.54 (inactive),0.539 (inactive),-0.408,-3.06 (inactive),-3.1 (inactive),-2.84
CCOC(=O)[C@H](Cc1ccccc1)NC(=O)CCC1CC(OC(=O)NCc2cccc3ccccc23)CC2(CCCC(COC(=O)NCCc3ccc(Cl)cc3)O2)O1 (stereo not given in full),0.0449,-2.69 (inactive),-1.39 (inactive),0.563 (inactive),0.0305 (inactive),0.998,-0.223,-0.162,0.244,0.932,-1.37 (inactive),0.539,7.28 (inactive),0.618 (inactive),-0.552 (inactive),-0.687 (inactive),0.335,0.694 (inactive),0.92 (inactive),0.986
CCN1C(=O)[C@H]2[C@H]3[C@H](O)[C@H](O)CC(=NO[C@@H]4O[C@H](CO)[C@@H](O)[C@H](O)[C@H]4O)[C@H]3CC[C@H]2C1=O,0.534,-1.31 (inactive),0.427 (inactive),0.246 (inactive),0.322 (inactive),0.473,-0.0873,0.261,0.577,0.47,-0.462 (inactive),-0.234,-0.875 (inactive),0.0108 (inactive),-0.677 (inactive),0.109 (inactive),-0.218,1.4 (inactive),0.422 (inactive),-1.28
COC(=O)[C@H](C)NC(=O)CCC1CC(OC(=O)NCc2cccc3ccccc23)CC2(CCCC(COC(=O)NCCCN3CCCC3=O)O2)O1 (stereo not given in full),0.205,-0.0671 (inactive),-1.07 (inactive),-0.438 (inactive),-0.178 (inactive),0.865,-0.152,0.519,0.745,0.608,-3.55 (inactive),0.582,0.381 (inactive),0.397 (inactive),0.0085 (inactive),0.246 (inactive),-0.463,-0.383 (inactive),-0.0825 (inactive),-0.075
CCN1C(=O)[C@H]2[C@H]3[C@H](O)[C@H](O)CC(=NOCC=C(C)CCC=C(C)C)[C@@H]3CC[C@H]2C1=O,0.288,-2.44 (inactive),0.17 (inactive),-0.115 (inactive),-0.157 (inactive),-0.43,-0.204,2.38,0.981,2.07,-1.27 (inactive),-0.22,1.17 (inactive),0.579 (inactive),0.0742 (inactive),0.134 (inactive),-0.23,1.56 (inactive),0.207 (inactive),-1.06
